Reference: the supplement of paper PMC10127200
Where a name gives a salt, the structure may show the parent alone.

Assays:
Experiment in all cases: Euclidean distance of Cell Painting phenotypic profile (signed KS, 77 features) to DMSO centroid (dimensionless distance); 5 or 10 uM (library dependent); higher = stronger phenotypic change vs DMSO (phenoactivity)
Conditions in all cases: 48 h
786-O = system: 786-O
Method in brief: (§1)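 Stained cells were imaged confocally at 20X with 9 fields per well, after 48 h of exposure to library compounds at 10 or 5 uM (set by library; 0.1% DMSO final). The cells were five cancer lines and a healthy fibroblast line. From the images, Harmony extracted 77 features, each expressed as a signed Kolmogorov-Smirnov statistic relative to same-plate vehicle wells. Phenoactivity is measured as Euclidean distance to the median vehicle profile, using plate-position-corrected, correlation-weighted profiles averaged across replicates at the top dose.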

A549 = system: A549
Method in brief: as §1

DU145 = system: DU145
Method in brief: as §1

FB = system: FB
Method in brief: as §1

HEPG2 = system: HEPG2
Method in brief: as §1

OVCAR4 = system: OVCAR4
Method in brief: as §1

SMILES	Euclidean distance (786-O)	Euclidean distance (A549)	Euclidean distance (DU145)	Euclidean distance (FB)	Euclidean distance (HEPG2)	Euclidean distance (OVCAR4)
C=CC(=O)Nc1cccc(Oc2nc(Nc3ccc(N4CCN(C)CC4)cc3)ncc2Cl)c1	2.42	2.73	2.46	4.15	2.28	3.17
C=CCOc1ccccc1OCC(O)CNC(C)C (centres undefined) [Oxprenolol HCl]	0.863	0.819	1.56	1.21	0.783	0.994
COCCCOc1ccnc(C[S+]([O-])c2nc3ccccc3[nH]2)c1C (centres undefined) [Rabeprazole]	1.5	0.662	0.942	1.03	1.49	0.928
N#CC[C@H](C1CCCC1)n1cc(-c2ncnc3[nH]ccc23)cn1 [Ruxolitinib Phosphate]	1.96	1.67	1.41	1.39	1.1	1.26
O=C(O)c1cc(O)c(O)c(O)c1 [Gallic acid]	1.13	0.673	0.909	1.31	0.825	0.935
CC1(C)NC(=O)N(c2ccc([N+](=O)[O-])c(C(F)(F)F)c2)C1=O [Nilutamide]	0.81	0.753	1.03	0.9	0.474	0.959
Cc1ccc(Cl)c(Nc2ccccc2C(=O)O)c1Cl [Meclofenamate Sodium]	1.09	1.34	1.66	1.48	0.74	1.94
CN(C)CCC(c1ccccc1)c1ccccn1 (centres undefined) [Pheniramine Maleate]	0.54	1.02	0.777	0.632	0.694	1.34
COc1cc(N)c(Cl)cc1C(=O)NC1CCN(CCCOc2ccc(F)cc2)CC1OC (centres undefined) [Cisapride hydrate]	0.963	1.16	0.853	1.23	0.401	1.05
CCOc1nc2cccc(C(=O)OCc3oc(=O)oc3C)c2n1Cc1ccc(-c2ccccc2-c2noc(=O)[nH]2)cc1 [Azilsartan Medoxomil]	0.852	1.33	0.487	0.689	0.927	0.929
CN[C@@H]1[C@@H](O[C@H]2O[C@H](CO)[C@@H](N)[C@H](O)[C@H]2O)OC2C[C@@H](N)[C@@H](O[C@H]3[C@H](O)[C@@H](O)[C@H](N)C[C@@H]3N)OC2[C@@H]1O (some centres undefined) [Apramycin Sulfate]	1.51	0.794	0.965	1.27	0.895	1.19
O=C(Nc1cc(Cl)cc(Cl)c1O)c1c(O)c(Cl)cc(Cl)c1Cl [Oxyclozanide]	1.04	0.69	0.929	0.828	0.649	1.52
N=C(N)NCCC[C@H](N)C(=O)O [L-Arginine HCl (L-Arg)]	1.3	0.522	0.828	0.796	0.566	1.14
Cc1cnc(Nc2ccc(N3CCN(C)CC3)cc2)nc1Nc1cccc(S(=O)(=O)NC(C)(C)C)c1	3.77	4.93	3.18	3.58	2.58	3.26
NC(=O)/N=N/C(N)=O [Azodicarbonamide]	1.07	0.533	1.15	0.879	1.28	1.14
CC(Cc1ccc(O)c(O)c1)C(C)Cc1ccc(O)c(O)c1 (centres undefined) [Nordihydroguaiaretic acid (NDGA)]	1.19	0.902	1.27	1.54	1.06	0.861
NCCCC[C@@H]1NC(=O)[C@@H](Cc2ccccc2)NC(=O)[C@H](CC(=O)O)NC(=O)CNC(=O)[C@H](CCCN=C(N)N)NC1=O [Cyclo (-RGDfK)]	2.63	1	2.08	0.709	3.57	2.1
O=c1c(-c2ccc(O)cc2)coc2cc(O)cc(O)c12 [Genistein]	1.75	1.52	1.14	1.28	0.498	1.13
CO[C@@]1(NC(=O)CSC[C@@H](N)C(=O)O)C(=O)N2C(C(=O)O)=C(CSc3nnnn3C)CS[C@@H]21 [Cefminox Sodium]	1.29	0.521	2.14	1.02	0.714	1.32
COc1ccc(-c2ccc3c(N4CCOCC4)nc(N4C[C@@H](C)O[C@@H](C)C4)nc3n2)cc1CO	1.93	2.15	1.96	3.61	2	2.43
CC(C)NCC(O)c1ccc(O)c(O)c1 (centres undefined) [Isoprenaline HCl]	1.55	1.42	1.07	1.04	0.596	1.2
C=CCNC(N)=S [Allylthiourea]	1.12	0.909	0.907	0.873	0.823	1.54
COc1cc(/C=C/C(=O)N2CCN(CC(=O)N3CCCC3)CC2)cc(OC)c1OC [Cinepazide maleate]	1.21	0.96	1.04	1.16	0.337	1.41
OCCN1CCN(CC/C=C2/c3ccccc3Sc3ccc(C(F)(F)F)cc32)CC1 [Flupenthixol dihydrochloride]	1.63	2.21	1.71	2.52	2.68	2.01
